# TSG101-PTAP inh = blocks PTAP/TSG101 interaction to inhibit HIV-1 budding. 340,000 tested, under 10 active. AID 493005. Fluorescence polarization, FITC-PTAP peptide / Tsg101 binding. Potency, µM (series often up to 115 µM), without a hit: at the highest dose activity change, negative = inhibition, usual class: inhibitors; active means well fitted inhibition curve with a large enough effect in the main read-out, with a control signal flat, not every such curve was filed as active; inconclusive means small, poorly fitted or top-dose-only effect, or effect the other way, or a change in a side signal; inactive means no such curve, though single readings can be large or run the other way; further: potency means the concentration at half of the fitted maximal effect; % of control where 0% means no effect
# Target sequence (Q99816 whole entry, looked up): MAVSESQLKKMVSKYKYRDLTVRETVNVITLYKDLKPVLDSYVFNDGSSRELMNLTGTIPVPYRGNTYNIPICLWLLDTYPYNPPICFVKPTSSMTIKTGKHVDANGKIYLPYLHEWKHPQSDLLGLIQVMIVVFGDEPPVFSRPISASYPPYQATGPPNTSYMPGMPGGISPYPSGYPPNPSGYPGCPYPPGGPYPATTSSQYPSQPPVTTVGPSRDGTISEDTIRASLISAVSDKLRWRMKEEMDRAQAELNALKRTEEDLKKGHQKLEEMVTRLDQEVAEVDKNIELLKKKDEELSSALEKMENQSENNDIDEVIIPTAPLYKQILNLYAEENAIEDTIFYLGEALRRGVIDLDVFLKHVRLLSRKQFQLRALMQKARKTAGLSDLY
#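 Steps: Tsg101 binding domain dispensed (10 uM final), compounds pinned in DMSO, FITC-labeled PTAP-motif peptide added (50 nM final); after 20 min binding at room temperature, polarization measured.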
# IMPase Li cell = IMPase inhibition in cells with lithium potentiation | CHO-M1 cells, IP1 TR-FRET (IP-One), carbachol + lithium | Potency, µM (top dose mostly 59.4 µM), without a hit: at the highest dose activity, negative = IMPase inhibition, hits mostly inhibitors | hit rate 0.35% among 210,000 | AID 1457;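 further: IP1 builds up when IMPase is blocked and the TR-FRET signal falls; potency means the concentration at half of the fitted maximal effect; plate controls were basal vehicle for no effect and high inhibitor control for full effect; nearly all actives have a fitted effect of over 50% in size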
#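 IP1 accumulation measured by competitive TR-FRET in lysed CHO-M1 cells after 30 min compound exposure at 37C, with a small lithium addition to potentiate weak responses. Hill-equation AC50 from ratio and donor-channel data.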
# CBFb-RUNX1 inh = inhibitors of human CBF-beta and RUNX1 interaction; Q01196+Q13951; AlphaScreen CBFb-His/RUNX1-biotin binding, biochemical; Potency, µM (doses to about 59.8 µM), without a hit: at the highest dose activity, negative = inhibition, actives largely listed as inhibitors; 230,000 tested, under 10 active; further: % of control where 0% means no effect
#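 Room-temperature protein-protein interaction test with 30 nM each of His-tagged CBF-beta and biotinylated RUNX1, 15 min with compound, then 90 min with nickel plus streptavidin beads. Signal read in AlphaScreen mode.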
# A-T KAP1 phos = candidate therapy for ataxia-telangiectasia. Potency, µM (highest dose often 57.5 µM), without a hit: at the top dose activation, most hits filed as activators. F2112 A-T fibroblasts, KAP-1 phosphorylation AlphaLISA; neocarzinostatin DNA damage 30 min before lysis. hit rate 0.19% among 320,000; further: potency means the concentration at half of the fitted maximal effect; % of control where 0% means no effect; nearly all actives have a fitted effect of over 45% in size
#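 ATM-like activity read as KAP-1 phosphorylation via AlphaLISA donor/acceptor antibody pairs after lysis and 6 hr at 25C. Cells were ATM-null patient fibroblasts (F2112, hTERT), dosed 60 min, then exposed to the DSB inducer NCS for 30 min.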
# * hit, by the source's call; ? = inconclusive; . = no result given; [ ] = remark or other dose. An excerpt weighted towards active compounds, which were near 0.37% of everything screened. Unless noted, the call rests on the fitted dose curve; in most records, active means well fitted curve in the direction sought with a large enough effect; inconclusive means small, poorly fitted or top-dose-only effect, or another doubt; inactive means no such curve, though single readings can be large; an effect the other way counts as inactive or inconclusive.
SMILES,TSG101-PTAP inh,IMPase Li cell,CBFb-RUNX1 inh,A-T KAP1 phos
O=C(Nc1cccc(-c2nc3ncccc3o2)c1)c1sc2ccccc2c1Cl,-1%,-11%[38.3 µM],-9%,-2%
CSc1nc(-c2ccccc2)c(C#N)c(=O)[nH]1,-6%,.,12%,1%
COc1ccc(-c2nc3cnccn3c2NCc2ccccc2)cc1SC1CCCCC1,5%,.,.,?
O=C(O)c1cc(-c2cccnc2)nc2ccc(Br)cc12,1%,2.8µM*,-1%,-2%
COc1ccc(-c2noc(-c3cccc(Cl)c3)n2)cc1OC,-5%,5%,3%,9%
O=C(Nc1ccccn1)Nc1cccs1,-10%,1%[38.3 µM],-5%,.
O=C(Nc1cccc(-c2nc3ncccc3o2)c1)c1sc2cc(Cl)ccc2c1Cl,0%,11µM*,3%,-5%
Cc1ccc(-c2nc3ncccc3o2)cc1NC(=O)CC(C)C,2%,-10%,2%,21%
Cc1ccc(-c2cc(C(=O)NCc3cnn(C)c3)c3cc(Br)ccc3n2)cc1,-1%,?,4%,-4%
CSc1ncccc1C(=O)Nc1ccc2c(c1)OCCO2,-9%,.,.,28µM*
Cc1ccc(-c2cc(-c3ccccc3)c3c(N)c(S(C)(=O)=O)sc3n2)cc1,-4%,10µM*,12%,.
CCn1nc(C)c(/C=N/NC(=O)Cn2cncn2)c1C,-2%,.,2%,3.2µM*
COC(=O)C(CC(C)C)NC(=O)CSc1nc(-c2ccccc2)c(C#N)c(=O)[nH]1 (stereo unspecified),1%,8.9µM*,3%,-5%
Cc1ccn2c(NC3CCCCC3)c(-c3cccc(-c4cccc(Cl)c4)c3)nc2c1,.,.,.,25µM*
O=C(N=C1N=C2C=CC=CN2Cc2ccccc21)c1ccc(S(=O)(=O)N2CCCC2)cc1,1%,.,?,30%
O=C(CN1CCN(c2ccc(F)cc2)CC1)Nc1nnc(-c2ccccc2)s1,-1%,11µM*,2%,3%
Cc1ccc(C(C)C)c(OCC(=O)N/N=C/c2ccc(S(=O)(=O)O)o2)c1,0%,.,6%,14µM*
CC(C)(C)c1ccc(/C=C(\c2nc3ccccc3[nH]2)S(=O)(=O)c2ccccc2)cc1,2%,.,.,.
O=C(Nc1nnc(-c2ccc(F)cc2)s1)C1CCN(S(=O)(=O)c2ccc(Cl)cc2)CC1,0%,7.9µM*,-2%,-4%
COc1ccc(Cc2ccccc2C(=O)O)c2ccccc12,.,9%,.,.
O=[N+]([O-])c1ccc2nc(-[n+]3c(-c4ccccc4)cc(-c4ccccc4)cc3-c3ccccc3)[nH]c2c1,-1%,3%,-17%,1%
CCN(CC)c1ccc(/C=N/N2CCN(Cc3ccc(C)cc3C)CC2)c(O)c1,-2%,6%,-2%,-1%
O=C(O)c1cc(-c2ccc3c(c2)OCO3)nc2ccc(Br)cc12,-3%,11µM*,?,5%
CCc1noc(C)c1C(=O)Nc1ccc(-c2nnc3n2CCCCC3)cc1,-2%,.,.,6%
CC1CC(C)CN(CCCNC(=O)c2cn(C)c3ccc(S(=O)(=O)N4CCCC4)cc3c2=O)C1 (stereo unspecified),-5%,.,-3%,40µM*
SMILES,TSG101-PTAP inh,IMPase Li cell,CBFb-RUNX1 inh,A-T KAP1 phos
COC(=O)c1cccc(CSc2nc3ccccc3[nH]2)c1,-3%,5%,8%,4%
Oc1ccccc1-c1nc(NCC2CCCO2)c2ccccc2n1 (stereo unspecified),-5%,24%[38.3 µM],11%,22%
COc1ccc(/C=N/Nc2ncnc3scc(-c4ccccc4)c23)cc1OC,-15%,28%[38.3 µM],2%,.
CCOC(=O)c1sc2nc(NC(=O)C3CC3)sc2c1C,-2%,13µM*,-11%,17%
O=C(O/N=C1\CCS(=O)(=O)c2sccc21)C1CC1,-10%,2%,0%,1%
C=Cc1c(C)c2cc3[nH]c(cc4nc(cc5nc(cc1[nH]2)C(C)=C5CCC(=O)O)C(CCC(=O)O)=C4C)c(C)c3C=C,-2%,2%,?,32µM*
Cc1ccc(C2CC(c3ccccc3)=NN2c2ccccc2)o1 (stereo unspecified),1%,-13%,?,20µM*
NC(=S)N/N=C/c1ccc2c(c1)OCCO2,0%,-3%,1%,-1%
O=C(CNC(=O)c1cccc(OC(F)F)c1)Nc1ccc(Cl)cc1,-5%,.,.,-6%
CCOC(=O)C1CCCN(C(=O)C(C)(C)Oc2ccc(Cl)cc2)C1 (stereo unspecified),-1%,22%,13%,1%
O=C(O)c1cc(-c2ccc(Cl)s2)nc2ccccc12,0%,11µM*,5%,-4%
O=C(N/N=C/c1ccc2c(c1)OCO2)c1cccc2ccccc12,0%,.,.,2%
Cc1onc(-c2ccccc2Cl)c1C(=O)Nc1nnc(-c2ccc(Br)cc2)s1,-3%,8.9µM*,8%,5%
Oc1cccc(NC(=S)N=Nc2c(O)[nH]c3ccccc23)c1,2%,.,6%,1.3µM*
COc1ccc2nc(C)cc(Sc3nc4ccccc4s3)c2c1,-4%,.,1%,22µM*
Cc1ccc(NC(=O)COC(=O)CCc2ccc(S(=O)(=O)N3CCOCC3)cc2)c(C)c1,0%,7%,5%,2%
COc1ccc(C2CN=NC23CCCc2ccccc2C3=O)cc1 (stereo unspecified),-1%,9%[38.3 µM],4%,-3%
CCOC(=O)c1sc2nc(C)nc(SCC(=O)N(C)C3CCS(=O)(=O)C3)c2c1C (stereo unspecified),-7%,10µM*,4%,-3%
N#Cc1cc(C#N)c(N2CCN(c3ccccn3)CC2)nc1N,-6%,28µM*,8%,-2%
CCc1ccccc1NC(=O)C1COc2ccccc2O1 (stereo unspecified),-2%,.,.,-7%
CC(c1ccccc1)n1c(N2CCN(C)CC2)nc2c1c(=O)[nH]c(=O)n2C (stereo unspecified),-3%,.,.,5%
CC(=O)/C=C/c1ccccc1Oc1c(F)c(F)nc(F)c1F,-10%,.,.,32µM*
CCN1CCN(C(=O)c2cc(-c3cccnc3)nc3ccc(Br)cc23)CC1,-5%,13µM*,2%,.
O=C(C1=C(O)C(=O)N(CCOCCO)C1c1cccs1)c1cccs1 (stereo unspecified),-5%,7.9µM*,1%,-4%
O=C(c1ccc(F)cc1)C(CN1CCOCC1)c1ccccc1 (stereo unspecified),-3%,24%[38.3 µM],1%,40µM*
COc1ccccc1C(=O)NC(=O)Nc1cccc(Cl)c1,-9%,.,.,3.5µM*
